NS1 inh = inhibitors of influenza NS1 protein function; actives 0.4% (n = 270,000); Potency, µM (highest dose often 46.1 µM); calls by dose curve; also: actives are rising curves; nearly all actives have a fitted effect of over 50% in size
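Read-out: OD600 growth recovery of NS1-expressing budding yeast. Cells grown overnight at 30C in -URA glucose medium, washed, resuspended and diluted 1:100 in 2% galactose assay medium, pH 6.0. Same strain lacking NS1 served as positive control.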
Giardia FBPA inh = Giardia lamblia aldolase inhibition; AID 2451; A8B2U2; purified Giardia FBPA; actives 0.71% (n = 290,000); Potency, µM (series often up to 59.6 µM), hits mostly inhibitors; also: nearly all actives have a fitted effect of over 55% in size
Target sequence (A8B2U2 whole entry, looked up): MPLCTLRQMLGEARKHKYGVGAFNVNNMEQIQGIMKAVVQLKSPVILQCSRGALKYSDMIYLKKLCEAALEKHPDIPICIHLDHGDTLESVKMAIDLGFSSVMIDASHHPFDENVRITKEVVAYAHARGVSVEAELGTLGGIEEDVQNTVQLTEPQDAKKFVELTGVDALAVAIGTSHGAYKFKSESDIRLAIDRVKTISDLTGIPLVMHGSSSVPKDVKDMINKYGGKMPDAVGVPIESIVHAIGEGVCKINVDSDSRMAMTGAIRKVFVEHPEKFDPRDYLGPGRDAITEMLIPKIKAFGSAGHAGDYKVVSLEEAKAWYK
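Giardia FBPA (40 nM reagent) was preincubated 10 min at RT with compound (up to 57.5 uM final), then substrate plus GAPDH/TPI/NAD/arsenate coupling system with diaphorase/resazurin was added; resorufin fluorescence (525/598 nm) was read after 20 min.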
Pf growth 48h = inhibits P. falciparum growth in the first generation, 48 h | Potency, µM (doses to about 28.7 µM), actives largely listed as inhibitors | P. falciparum luciferase growth in erythrocytes, 48 h | AID 504832 | actives 5.9% (n = 310,000)
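Luciferase-expressing P. falciparum in infected erythrocytes (2% hematocrit, 0.1% parasitemia final) in RPMI 1640/0.5% Albumax were exposed to compound for 48 hours at 37 C, 5% CO2; growth read as luminescence.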
Shiga toxin inh = Shiga toxin inhibition; Vero cells, Shiga toxin protein synthesis inhibition reporter; inhibition, % at 38.7 µM; actives 9.2% (n = 290,000); in the data active = inhibition mostly above about 28%, no sharp cut-off; inactive = mostly below about 43%
Cycloheximide cs = counter-screen hit for Shiga toxin inhibitors, cycloheximide; actives 12% (n = 300,000); max response, %; cell reporter, cycloheximide protein synthesis inhibition counterscreen; in the data active = max response mostly above about 13%, no sharp cut-off; inactive = mostly below about 14%; also: read at 38.3 µM for the half of the compounds with a filed dose
Pf growth 96h = P. falciparum growth inhibition at 96 hours. Potency, µM (doses to about 28.7 µM), usual class: inhibitors. AID 504834. actives 6.9% (n = 320,000). P. falciparum luciferase reporter growth, 96 h
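Parasite growth measured via integrated firefly luciferase reporter in P. falciparum. Infected erythrocytes at 2% hematocrit, 0.05% parasitemia final were treated 96 hours at 37 C under 5% CO2, and luminescence was read.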
Large screens that a line does not name were inactive. Sampled rows, rich in hits. Any-hit rate of the full collection: about 21%. Unless noted, calls follow the shape of the dose curve; as a rule, active = well fitted curve in the direction sought with a large enough effect; inconclusive = small, poorly fitted or top-dose-only effect, or another doubt; inactive = no such curve, though single readings can be large; an effect the other way counts as inactive or inconclusive.

Cc1c(NC(=O)Nc2cccc(C(F)(F)F)c2)c(=O)n(-c2ccccc2)n1C	none (no result: Giardia FBPA inh)
COc1ccc(CNCC(=O)Nc2ccccc2-n2cccc2)cc1	none (no result: NS1 inh)
COC(=O)CSc1nc2sc3c(c2c(=O)n1C1CCCCC1)CCN(C)C3	none (no result: Pf growth 48h)
CCC(CC)C(=O)Nc1nnc(SCC(=O)NC2CC2)s1	none
COCCNC(=O)CN1CCC(NC(=O)c2ccco2)CC1	Cycloheximide cs 22.5
N#Cc1nc(Cc2ccccc2)oc1NCc1ccccc1	Shiga toxin inh active, Cycloheximide cs 27.9
O=C(Nc1cccc2ccccc12)NC1Cc2ccccc2C1	Pf growth 96h inconclusive
c1ccc(COc2ccccc2CNC23CC4CC(CC(C4)C2)C3)cc1	Pf growth 48h inconclusive, Pf growth 96h inconclusive
Cc1cccc(Cn2c(Sc3nc(C)cs3)nc3c2c(=O)[nH]c(=O)n3C)c1	NS1 inh inconclusive, Pf growth 96h 1.7µM
CCCNC(=O)OC[C@@H]1O[C@H](CCO/N=C(\C)CCC(=O)OC[C@@H]2O[C@H](C#Cc3ccccc3)C=C[C@@H]2Oc2ccc(C)cc2)C=C[C@@H]1Oc1ccc(OC)cc1	none (no result: NS1 inh, Pf growth 48h, Shiga toxin inh, Cycloheximide cs, Pf growth 96h)
COc1ccc([C@]23Cc4ccccc4C(O2)C2=C(O3)C(=O)c3ccccc3C2=O)cc1	Pf growth 48h 1.5µM, Cycloheximide cs 19
CCn1cc([N+](=O)[O-])c(C(=O)N2N=C(c3cccc4ccccc34)CC2c2ccccc2O)n1 (stereo not given)	Pf growth 48h 9.3µM, Pf growth 96h 13µM
CCN(c1ccccc1)S(=O)(=O)c1cc(C(=O)Nc2ccccc2Cl)ccc1F	Pf growth 96h 2.9µM
O=C(CN1CCN(C(=O)c2ccco2)CC1)Nc1cccc(S(=O)(=O)N2CCCC2)c1	Pf growth 48h inconclusive, Pf growth 96h 10µM (no result: NS1 inh, Giardia FBPA inh, Shiga toxin inh, Cycloheximide cs)
Cc1ccc(C2=Nc3ccc(Br)cc3C(c3ccncc3)=NN2)cc1	Pf growth 48h inconclusive, Cycloheximide cs 28
COc1ccc(OCCN(C)Cc2c(O)ccc3ccccc23)cc1	Cycloheximide cs 18
CCCC(=O)Nc1ccc(NC(=O)c2ccco2)cn1	Shiga toxin inh 27.5, Cycloheximide cs 18.1, Pf growth 96h 8.28µM
C/C=C(\C)C(=O)Nc1cccc(C2=NOC3(C2)C[C@H](C(N)=O)N(C(=O)C(c2ccccc2)c2ccccc2)C3)c1 (stereo not given in full)	Pf growth 48h 9.3µM, Pf growth 96h 12µM
O=C(O)C1CCC1C(=O)Nc1nc(-c2ccc(Cl)s2)cs1 (stereo not given)	none
COc1ccc(Cl)cc1N(CC(=O)Nc1ccccc1C(=O)N1CCOCC1)S(C)(=O)=O	none (no result: Giardia FBPA inh)
O=c1c2[nH]c3ccccc3c2nc2n1CCCS2	Shiga toxin inh 74, Cycloheximide cs 38, Pf growth 96h inconclusive (no result: NS1 inh)
CCN(CC)C(C)C(=O)c1ccccc1 (stereo not given)	none (no result: NS1 inh, Giardia FBPA inh, Shiga toxin inh, Cycloheximide cs)
CC(C)(C)C1CCC(C(=O)OCC(=O)N2CCN(C(=O)c3ccco3)CC2)CC1 (stereo not given)	none
O=C(CCc1ccccc1)Nc1ncn[nH]1	Pf growth 96h inconclusive
Cc1cc(C)c(S(=O)(=O)N2CCOC2CNC(=O)C(=O)NCCCn2ccnc2)c(C)c1 (stereo not given)	Pf growth 48h inconclusive
Cc1cnc(NC(=O)CCNC(=O)c2ccc([N+](=O)[O-])cc2)s1	none
COc1ccc([N+](=O)[O-])cc1NC(=O)C1C2C=CC(C2)C1C(=O)O (stereo not given)	none
Clc1cccc(Nc2ncnc3c2cnn3-c2ccccc2)c1	Giardia FBPA inh inconclusive, Shiga toxin inh 44.5, Cycloheximide cs 40.1, Pf growth 96h inconclusive
Cc1ccc(S(=O)(=O)NCCC(=O)N2CC(C)OC(C)C2)cc1C (stereo not given)	none (no result: NS1 inh, Giardia FBPA inh, Shiga toxin inh, Cycloheximide cs)
OCCC1CN(Cc2ccccc2-c2ccco2)CCN1C1CCCC1 (stereo not given)	Pf growth 48h 9.3µM, Pf growth 96h inconclusive
O=C(NCc1cccnc1)C(=O)NCC1OCCN1S(=O)(=O)c1ccc(F)cc1 (stereo not given)	NS1 inh inconclusive, Pf growth 96h inconclusive
CCOC(=O)c1c(C)[nH]c(C2=NNC(=Nc3ccc(OCC)cc3)SC2)c1C	Pf growth 48h inconclusive, Cycloheximide cs 12.6, Pf growth 96h 14.7µM
CCc1ccc2c(CN3CCN(S(=O)(=O)c4ccc5c(c4)OCCO5)CC3)cc(=O)oc2c1	Pf growth 48h 9.28µM, Pf growth 96h inconclusive
CCNC(=S)Nc1ccc(-c2nc3ccccc3[nH]2)cc1	Shiga toxin inh 103, Cycloheximide cs 40, Pf growth 96h inconclusive (no result: NS1 inh)
CC(=O)c1cc(-c2ccccc2)n(CC(=O)NC(C)(C)C)c1C	Pf growth 96h 13µM (no result: NS1 inh)
CCn1c(C)nc2cc(C(=O)N=Nc3c(O)[nH]c4c(C)cc(C)cc34)ccc21	Pf growth 48h 9.3µM, Pf growth 96h 6.6µM
Nc1ccc2nc(CCc3ccccc3)[nH]c2c1	Giardia FBPA inh inconclusive, Shiga toxin inh 22, Cycloheximide cs 71
CCCCOc1c(Cl)cc(C(=O)N2CCN(CC(=O)N3CCCC3)CC2)cc1OCC	Pf growth 48h 12µM, Pf growth 96h inconclusive (no result: NS1 inh, Giardia FBPA inh, Shiga toxin inh, Cycloheximide cs)
COc1cccc(C2=CC(c3ccc(N(C)C)cc3)n3nnnc3N2)c1 (stereo not given)	Shiga toxin inh 50, Cycloheximide cs 25
CCc1nn2c(=O)cc(CSCC(=O)Nc3ccccc3Cl)nc2s1	Pf growth 96h inconclusive (no result: Giardia FBPA inh)
Cc1c(C(=O)NC2CCCc3ccccc32)oc2ccc(S(=O)(=O)N3CCCCC3)cc12 (stereo not given)	Pf growth 48h inconclusive, Pf growth 96h 1.9µM
Cc1c(C(=O)NCc2ccccn2)oc2ccc(S(=O)(=O)N3CCC4(CC3)OCCO4)cc12	Pf growth 48h 13µM, Pf growth 96h inconclusive (no result: NS1 inh)
Cc1ccc2nc(SCC(=O)c3ccc(O)cc3O)[nH]c2c1	Shiga toxin inh 49, Cycloheximide cs 46, Pf growth 96h inconclusive
COc1ccc(OCC(=O)N/N=C(\C)c2ccc(OC)cc2)cc1	none (no result: NS1 inh)
CC(Cc1ccccn1)NC(=O)c1ccc(OC2CCN(Cc3ccccn3)CC2)cc1 (stereo not given)	Shiga toxin inh 24, Cycloheximide cs 38, Pf growth 96h 9.3µM (no result: Giardia FBPA inh)
COCC(=O)Nc1c(C(=O)Nc2cccc(OC)c2)oc2ccccc12	Shiga toxin inh 58, Cycloheximide cs 48
C[C@@H](C1[C@@H](O)CC2C3C=CC4C[C@@H](O)CC[C@]4(C)[C@H]3CC[C@@]21C)[C@@H]1CCCCN1 (stereo not given in full)	none (no result: NS1 inh, Pf growth 48h, Shiga toxin inh, Cycloheximide cs, Pf growth 96h)
Cc1ccc(-c2c(C)cc3oc(=O)cc(-c4ccccc4)c3c2C)cc1	none (no result: NS1 inh, Pf growth 48h, Pf growth 96h)
CC(=O)c1c(N2CCN(C)CC2)nc(=S)n(-c2cc(C)ccc2C)c1C	none (no result: NS1 inh)
CC(C)(C)Cc1nnc(NC(=O)c2ccc3c(c2)OCO3)s1	Shiga toxin inh 48, Cycloheximide cs 44 (no result: Giardia FBPA inh)
CCCCCCOc1ccc(CN2CCN(CC)CC2)cc1	Shiga toxin inh 140, Cycloheximide cs 55 (no result: Pf growth 48h)
Cc1ccc(S(=O)(=O)N2CCc3nc(-c4ccccc4)c4c(c3C2)CO[C@@H](C)C4)cc1	none (no result: NS1 inh, Pf growth 48h, Shiga toxin inh, Cycloheximide cs, Pf growth 96h)
COc1ccccc1CNC(=O)COC(=O)c1cccc(S(=O)(=O)N2CCCC2)c1	none (no result: Giardia FBPA inh)
CCOC(=O)c1ccccc1NC(=O)COC(=O)CCNS(=O)(=O)c1ccccc1	none (no result: Giardia FBPA inh)
COc1cc2c(cc1OC)C1O[C@](c3ccsc3)(C2)OC2=C1C(=O)CC(C)(C)C2	Pf growth 48h inconclusive, Pf growth 96h inconclusive
COc1ccc(C)cc1Nc1nc(C)nc2sc(C)cc12	none

High-throughput results (PubChem BioAssay)
